Reference: the supplement of paper PMC3334620
The full ranking holds about 33,000 sequences; the median of “E-score (-0.5 to 0.5)” is about -0.054, and the highest 2% start at about 0.39. The sample holds the highest values, similar sequences and a random draw of the others, so the mix is not that of the screen.

biological target: Ylr278c (UniProt Q05854); test: PBM E-score (8-mer binding enrichment) (E-score (-0.5 to 0.5)); higher = stronger / more preferred TF binding; conditions: protein concentration: 200 nM; construct: GST-DNA-binding domain
Chain of UniProt Q05854 (Q05854 whole entry, the tested form may be a part): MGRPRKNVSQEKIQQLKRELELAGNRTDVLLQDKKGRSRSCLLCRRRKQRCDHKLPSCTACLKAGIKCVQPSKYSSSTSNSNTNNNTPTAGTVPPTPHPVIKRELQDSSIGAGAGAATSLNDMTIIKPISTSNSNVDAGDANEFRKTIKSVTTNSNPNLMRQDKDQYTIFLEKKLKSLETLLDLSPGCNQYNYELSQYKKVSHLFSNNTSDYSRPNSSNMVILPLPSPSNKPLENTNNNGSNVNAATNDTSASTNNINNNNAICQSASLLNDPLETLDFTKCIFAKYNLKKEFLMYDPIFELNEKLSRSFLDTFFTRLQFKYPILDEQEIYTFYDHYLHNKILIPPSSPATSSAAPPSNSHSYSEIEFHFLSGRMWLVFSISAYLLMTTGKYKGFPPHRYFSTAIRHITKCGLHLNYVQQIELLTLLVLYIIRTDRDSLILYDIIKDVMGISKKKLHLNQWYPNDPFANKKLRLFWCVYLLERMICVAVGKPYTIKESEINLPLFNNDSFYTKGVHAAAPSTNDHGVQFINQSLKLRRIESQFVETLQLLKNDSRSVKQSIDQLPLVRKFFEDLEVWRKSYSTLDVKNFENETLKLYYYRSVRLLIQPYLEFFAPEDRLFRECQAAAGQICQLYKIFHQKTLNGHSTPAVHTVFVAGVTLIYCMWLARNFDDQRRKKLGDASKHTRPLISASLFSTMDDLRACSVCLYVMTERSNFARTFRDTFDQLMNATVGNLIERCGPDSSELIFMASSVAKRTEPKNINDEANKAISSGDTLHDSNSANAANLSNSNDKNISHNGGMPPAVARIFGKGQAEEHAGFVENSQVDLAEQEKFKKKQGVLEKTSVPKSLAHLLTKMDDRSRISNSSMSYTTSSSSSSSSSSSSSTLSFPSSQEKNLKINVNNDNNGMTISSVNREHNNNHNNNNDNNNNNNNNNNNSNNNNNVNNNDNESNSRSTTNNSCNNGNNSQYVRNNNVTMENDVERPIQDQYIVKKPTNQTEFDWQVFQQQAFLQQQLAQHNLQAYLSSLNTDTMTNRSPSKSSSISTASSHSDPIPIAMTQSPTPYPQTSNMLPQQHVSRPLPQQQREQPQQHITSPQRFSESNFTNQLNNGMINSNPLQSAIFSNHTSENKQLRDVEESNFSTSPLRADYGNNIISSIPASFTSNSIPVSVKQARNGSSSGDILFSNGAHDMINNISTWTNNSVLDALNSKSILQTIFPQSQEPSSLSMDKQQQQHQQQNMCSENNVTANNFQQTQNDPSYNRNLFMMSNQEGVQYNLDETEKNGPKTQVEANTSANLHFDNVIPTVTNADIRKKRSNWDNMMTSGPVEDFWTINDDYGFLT
Procedure, shortened: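 Yeast transcription factors carrying a GST tag, as full-length proteins or DNA-binding domains, were produced by PURExpress in vitro transcription/translation. About 100-200 nM protein was applied to universal all-10-mer Agilent arrays, double-stranded by primer extension on fresh or once-stripped slides. Bound protein was detected with fluorescent anti-GST, and scans were normalised with masliner. The Universal PBM Analysis Suite gave each ungapped eight-base word, pooled with its reverse complement, an E-score, a modified Wilcoxon-Mann-Whitney statistic.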

Row | Sequence | PBM E-score
1 | CGTCCGAA | 0.352
2 | AGGCCGGA | 0.419
3 | TCGGAGAA | 0.465
4 | ACGTGGAT | -0.233
5 | CTGGAGTA | -0.0695
6 | CTCCGACA | 0.438
7 | AAGCTCCC | -0.139
8 | TATCCCGA | 0.258
9 | AACTTAGG | -0.156
10 | ATGAATTA | -0.228
11 | ACCTCCTC | -0.0564
12 | CGCGTGGC | -0.00486
13 | AACTCCAT | 0.214
14 | ACGATCGG | 0.334
15 | ACACTGCC | 0.154
16 | ACAGCAGC | -0.191
17 | GACTCCAA | -0.221
18 | CGGAGACG | 0.415
19 | TCCCCGGA | 0.435
20 | GGCGACGA | -0.172
21 | TAGCTTAA | -0.198
22 | AGGAGCTC | -0.122
23 | GCGACGGA | 0.313
24 | ACCAGGAT | -0.0342
25 | ACGGAGAA | 0.434
26 | GATCCAGC | 0.0556

Row | Sequence | PBM E-score
27 | CAAAGCTA | -0.093
28 | CCCCCCGA | 0.083
29 | AGCGTCTG | -0.136
30 | GACTGGGA | 0.0171
31 | ATCAAAAA | 0.0906
32 | GGACACCA | 0.0663
33 | TGTCGGAA | 0.384
34 | AATACCGG | 0.416
35 | CGGACAAA | 0.425
36 | CAGGCTAA | -0.247
37 | ACGGCCGA | 0.246
38 | CCCGAAGA | 0.156
39 | AATCCGGT | 0.442
40 | CGACGGAC | 0.337
41 | GCGGATCC | 0.271
42 | ATCCTCCC | 0.0358
43 | ACTCCGCA | 0.452
44 | CGCCGGTA | 0.352
45 | CGGAGCCA | 0.402
46 | AACGCCGG | 0.424
47 | TCTCGGCA | 0.266
48 | TCATCGCA | -0.0812
49 | CTCCGCCC | 0.457
50 | TCGGACAA | 0.434
51 | ACTTCAGG | -0.0351
52 | CGGAGAAC | 0.445

Row | Sequence | PBM E-score
53 | ACCGGAGC | 0.448
54 | ACAATCGA | -0.178
55 | CAGATAAC | 0.123
56 | ATGAGCCG | -0.00632
57 | ACTCTCCA | -0.0794
58 | TGATCTAA | -0.15
59 | AGCGCGGA | 0.325
60 | AGGAGCAC | -0.0853
61 | AACCGGTG | 0.282
62 | ACACCGCC | 0.199
63 | GTGGACAA | 0.124
64 | AGCCGGAC | 0.407
65 | AGGCTCCC | -0.0902
66 | AACCTCCG | 0.466
67 | GTCCGGGA | 0.38
68 | GCGGAGCA | 0.376
69 | CATCCGAG | 0.193
70 | TACTTTAA | -0.122
71 | AGGAGACG | -0.12
72 | AGCGCGTA | -0.109
73 | CGGACCCC | 0.365
74 | CCATCGGA | 0.415
75 | CCGGCGCC | 0.422
76 | AGGCCGGG | 0.258
77 | GAACGATC | 0.041
78 | AACAACAC | -0.0906

Row | Sequence | PBM E-score
79 | CATCCGGC | 0.354
80 | CCGATTAA | 0.333
81 | TCACCGAA | 0.178
82 | ATAAGTAA | 0.0323
83 | CGGGGTTA | 0.437
84 | CAGCTTCC | -0.0366
85 | AACCGAAT | 0.133
86 | CTTCATGC | -0.0885
87 | CTCCAGCA | -0.256
88 | ACAGGCAA | -0.209
89 | TTCGGAAA | 0.419
90 | CGAAGCGC | 0.197
91 | AAACCCCG | 0.449
92 | CAGATCTA | -0.168
93 | AATCCACG | 0.0023
94 | GCCAAACC | 0.119
95 | CAAGCCGG | 0.263
96 | AATATCCA | 0.0239
97 | CACCTCCA | 0.0316
98 | GAAGAGAC | 0.0662
99 | GCCGGTAA | 0.341
100 | TATATGCA | -0.245
101 | CACAGATC | -0.0312
102 | GCAACAGA | 0.0725
103 | ATGGCTAC | -0.185
104 | TATTCGGA | 0.408

Row | Sequence | PBM E-score
105 | CGGAGAAA | 0.477
106 | AACCCGAT | 0.29
107 | CATCACAG | -0.108
108 | CGGACGCC | 0.366
109 | ATGGCCAT | 0.0373
110 | TACATTCA | -0.223
111 | CCAGCATC | -0.0271
112 | CCCCGAGC | 0.219
113 | CTTCCGAA | 0.371
114 | CTCGGAAC | 0.381
115 | CACCCCAA | -0.0388
116 | GATCTAAA | 0.0142
117 | AACCCCGG | 0.458
118 | ATACCTTC | 0.0292
119 | CGGCCGGC | 0.409
120 | ACCGATCG | 0.26
121 | GCCGCGGA | 0.409
122 | GAGCGGCA | 0.207
123 | ATCTCCGC | 0.47
124 | ATTAGGGA | -0.0669
125 | AAAGCACA | -0.103
126 | AGTTGTGG | -0.0534
127 | GAGGAGGA | -0.246
128 | TAACCGGA | 0.431
129 | AAAGTCCT | 0.226
130 | GCCAGAGC | -0.222

Row | Sequence | PBM E-score
131 | TGGGCCCA | 0.026
132 | CAGATTAC | -0.0164
133 | GACGGCAC | 0.0236
134 | AGCCGGCC | 0.324
135 | AGGAGAAC | -0.00067
136 | ACTCCGAG | 0.478
137 | CCTTAGAG | -0.172
138 | AACTTCCT | 0.00298
139 | ACCTCATG | -0.349
140 | ATAGAGAC | -0.248
141 | AATCCCCG | 0.398
142 | GTTCAGGA | -0.0137
143 | TCCCGGGA | 0.398
144 | CATTTGGG | -0.0571
145 | GCCGCGGC | 0.406
146 | ATCCGAGG | 0.274
147 | TAATTCCA | -0.0294
148 | GGGCTCAA | -0.00819
149 | AGCCGGAG | 0.455
150 | CCCGGATA | 0.351
151 | CGGATGTA | 0.307
152 | AACTCCCA | 0.155
153 | ATGCTCCG | 0.425
154 | ACAGGGCC | 0.0175
155 | CACCGCGC | 0.201
156 | AGGAATTA | 0.0107

Row | Sequence | PBM E-score
157 | TGGACGAA | -0.116
158 | CAACCGGC | 0.27
159 | ATCCGATG | 0.323
160 | GCCGGGAA | 0.329
161 | ATGTTGCC | -0.036
162 | ACACCGGT | 0.324
163 | TCACGGAA | 0.324
164 | GAATCCGC | 0.259
165 | CTTTTGCC | 0.093
166 | CGGCGTTA | 0.405
167 | ACGTTCCG | 0.289
168 | AAACAACA | -0.119
169 | AAACGCCG | 0.412
170 | TCACCGCA | 0.0213
171 | ACCCACAA | 0.00936
172 | GACCGGAA | 0.389
173 | ACCCAAGT | -0.215
174 | ACCTTGTC | -0.192
175 | CGAACTGC | 0.0356
176 | CAACTTAG | 0.0176
